# Assay outcomes deposited in PubChem BioAssay by National Center for Advancing Translational Sciences (NCATS).
# Most compounds without a hit are left out; they make up all but 2.6% or so of the library.
# A-T KAP1 phos: candidate therapy for ataxia-telangiectasia; F2112 A-T fibroblasts, KAP-1 phosphorylation AlphaLISA; neocarzinostatin DNA damage 30 min before lysis; Potency, µM (top dose mostly 57.5 µM), inactives show at the top dose activation, actives largely listed as activators; 320,000 tested, 0.19% active; also: potency is read from the fitted curve at half-maximal effect; % of control where 0% means no effect; nearly all actives have a fitted effect of over 45% in size
#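 hTERT-immortalized A-T patient fibroblasts (F2112), 500 cells/well in OPTI-MEM, 1% FBS, got compounds for 60 min, then NCS for 30 min at 37C. Lysates were then assayed for phospho-KAP-1 by AlphaLISA (anti-pKAP1 donor, anti-KAP1 acceptor beads), 6 hr at 25C.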
# Nrf2 ARE act: Nrf2 pathway activation | Potency, µM (titrated, usually from 46.1 µM), for inactives: top-dose activation, most hits filed as activators | 410,000 tested, 0.31% active | AREc32 ARE-luciferase reporter (MCF7-derived line), luminescence, 24 h; also: potency is read from the fitted curve at half-maximal effect; % of control where 0% means no effect; nearly all actives have a fitted effect of over 65% in size
#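 AREc32 cells carrying an ARE-driven firefly luciferase reporter were seeded at 1000 cells/well in OPTI-MEM with 5% FBS, then exposed to compound for 24 hr at 37 deg C. Luminescence was read with Steady-Glo after 30 min at RT.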
# Nrf2 block: Nrf2 pathway inhibition. A549 ARE-Fluc reporter, luciferase luminescence, 18-24 h. Potency, µM (highest dose often 46 µM), for inactives: at the highest dose activity change, negative = inhibition, usual class: inhibitors. 360,000 tested, 2.1% active. AID 504444; also: potency is read from the fitted curve at half-maximal effect; % is scaled to controls: 0 for no effect and ±100 for the full control effect; nearly all actives have a fitted effect of over 60% in size
#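 A549 ARE_Fluc cells, 5000/well, 5% FBS OPTI-MEM; compounds in dose-response, 18-24 h at 37 °C/5% CO2; CellTiter-Fluor viability read (Ex 405/Em 525), then BugLite luciferase luminescence = Nrf2 activity.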
# A549 tox: counter-screen for Nrf2 inhibitors: cytotoxicity in A549 cells; A549 ARE-Fluc cells, CellTiter-Fluor viability, 18-24 h; Potency, µM (top dose mostly 46 µM), for the others: at the top dose activity change, negative = cytotoxicity, hits mostly inhibitors; AID 504648; 390,000 tested, 0.16% active; also: potency is read from the fitted curve at half-maximal effect; % is scaled to controls: 0 for no effect and ±100 for the full control effect
#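 A549 ARE-Fluc cells in 5% FBS OPTI-MEM, 5000 cells/well, rested 2 h then exposed to compounds in concentration-response for 18-24 h at 37 °C. Viability by CellTiter-Fluor fluorescence (Ex 405/Em 525) after 30 min; luciferase luminescence (BugLite, 15 min, RT) read afterwards.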
# CCT modulator: cytosolic chaperonin activity modulation; activity change, % (no concentration beside the values), hits read low; purified chaperonin ATPase assay, HTRF ADP detection, 30 min; 360,000 tested, 0.3% active; in the data active = activity change below about -30%; also: % is scaled to controls: 0 for no effect and ±100 for the full control effect
#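 Nucleotide hydrolysis assay: TRiC at 20–40 nM final (set by batch activity) with 10 uM ATP, 30 min at 37 °C, in presence of 76 uM compound. Detection by competitive ADP HTRF, 30 min ambient.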
# TCR act: T cell receptor activation | primary human leukocytes, anti-CD3, IL-2 HTRF, 48 h | Potency, µM (series often up to 9.22 µM), inactives show at the top dose activation of IL-2 secretion, actives largely listed as activators | 330,000 tested, under 10 active; also: % of control where 0% means no effect
#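 Human primary leukocytes + a-CD3 beads + cpd, 48 hr; IL-2 in supernatant by HTRF (ex 320nm / em 665nm). No co-stimulatory signal supplied.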
# The depositor's hits bear a star; ? = inconclusive; . = no result shown; ! = not confirmed by another sample; [ ] = dose if it differs, or a comment. Unless noted, calls follow the shape of the dose curve; as a rule, active = well fitted curve in the direction sought with a large enough effect; inconclusive = small, poorly fitted or top-dose-only effect, or another doubt; inactive = no such curve, though single readings can be large; an effect the other way counts as inactive or inconclusive.
SMILES,A-T KAP1 phos,Nrf2 ARE act,Nrf2 block,A549 tox,CCT modulator,TCR act
O=C(NCCNc1ccc([N+](=O)[O-])cc1C(F)(F)F)c1ccc(F)cc1,-1%,2%,21µM*,?,-1,0%[46.1 µM]
CCCCCN1C=CC(=C2C(=O)c3ccccc3C2=O)C=C1,-11%,-1%,9.2µM*,-16%,-1,1%
CCOC(=O)c1c(-c2ccc(C)o2)csc1NC(=O)CSc1nncs1,1%,19%,21µM*,2%,1,-6%
CCN(C(=O)C1CCCN(c2ncnc3c2nc2n3CCCCC2)C1)c1cccc(Cl)c1 (stereo not given),2%,2%,15µM*!,0%,-2,-1%
Cc1ccc(-c2nc(=Nc3c(C)cc(C)cc3C)sn2-c2ccccc2)cc1,.,.,23µM*,-30%,.,.
CCC(=O)Nc1nc2ccccc2n1Cc1ccc(Cl)cc1,4%[11.5 µM],-2%,21µM*,-7%,-2,0%
O=C(NCc1ccco1)c1ccc(Cl)c(S(=O)(=O)N2CCc3ccccc32)c1,-11%,3%,23µM*,2%,-5,1%[46.1 µM]
COc1c(C(=O)Nc2nnc(C3CC3)s2)csc1Cl,3%,8.9µM*,?,13%,0,1%
N#C/C(=C/c1ccc(N2CCOCC2)o1)c1nc2ccccc2[nH]1,-2%,0%,.,?,0,19%[46.1 µM]
COCCCN(C(=O)c1ccc(N2CCCC2=O)cc1)c1c(N)n(Cc2ccccc2)c(=O)[nH]c1=O,-3%,0%,19%,-5%,0,-1%
O=C(Cn1cnc(S(=O)(=O)N2CCCCC2)c1)N1CCN(c2ccc([N+](=O)[O-])cc2)CC1,-9%,0%,-15%,-13%,-3,-7%
Cc1cc(C)c(-c2csc(Cc3nc(-c4cc5ccccc5oc4=O)cs3)n2)cc1C,-6%,-1%,?,1%,-4,-1%[46.1 µM]
CC1CCN(c2nc3nonc3nc2Nc2ccc(F)cc2)CC1,-5%,4%,9.2µM*,?,-1,0%
CC1(C)CC(=O)C(N=Nc2cccc(S(=O)(=O)N3CCOCC3)c2)=C(O)C1,18µM*,6%,-7%,0%,1,-4%
O=C(CCCn1c(=O)c2sccc2n(Cc2ccc(F)cc2Cl)c1=O)NCc1ccc2c(c1)OCO2,.,0%,?,-3%,.,.
O=C(Nc1cccc(O)c1)c1cc(-c2ccc3c(c2)OCO3)on1,-2%,-1%,15µM*,1%,1,6%
CC1=CC(=C2C(=O)c3ccccc3C2=O)C=C(C)N1C,-1%,8%,11%,?,1,8%
Cc1csc2c(N3CCN(C(=O)Nc4ccccc4)CC3)ncnc12,-2%,4%,8.2µM*,-3%,-3,3%
Cc1cccc(CN2CCN(CC(=O)NCCc3ccc(Cl)cc3)C2=O)c1,.,0%,?,3%,.,.
COc1ccccc1Nc1nn2c(=O)c3ccc(C(=O)NCCc4ccccc4)cc3nc2s1,.,3%,18µM*,8.2µM*,.,.
COc1ccccc1N1CCN(CC(=O)Nc2nccs2)CC1,-7%,-1%,-3%,-4%,-3,-10%
CCOc1ccc(NC(=O)CSc2nnc(C3CC3)n2C)cc1S(=O)(=O)N1CCCCC1,-13%,0%,-11%,-4%,-2,-2%
Cc1ccc(-n2c(SCC(N)=O)nc3c(oc4ccccc43)c2=O)cc1C,.,0%,0%,-19%,.,.
Cc1ccc(S(=O)(=O)Nc2cccc3ccc(C)nc23)cc1,.,.,?,6%,.,.
CNc1cccc(S(=O)(=O)N2CCN(S(=O)(=O)c3ccc4c(c3)OCCO4)CC2)c1,.,.,-2%,6%,.,.
SMILES,A-T KAP1 phos,Nrf2 ARE act,Nrf2 block,A549 tox,CCT modulator,TCR act
COc1cc(/C=C2\CC/C(=C\c3cc(OC)c(OC)c(OC)c3)C2=O)cc(OC)c1OC,1%,16%,-14%,-1%,1,-10%[46.1 µM]
CCCCNCCCCOc1ccccc1,-3%,0%,-8%,-2%,-90*,-7%
Fc1ccc(COc2cccc(CNCc3ccncc3)c2)cc1,4%,3%,15µM*,-1%,0,.
Cc1ccc(C)c(NC(=O)CCC(=O)N/N=C/c2ccc[nH]2)c1,0%,0%,?,-13%,-3,7%
O=C(CN1C(=O)c2ccccc2S1(=O)=O)c1ccc(F)cc1,10%,-3%,13µM*,1%,-1,1%
Cn1c(N)c(C(=O)COC(=O)[C@@H]2CCCN2S(=O)(=O)c2ccc(Cl)cc2)c(=O)n(C)c1=O,3%,0%,-1%,-2%,0,0%
COc1ccc(C(=O)O/N=C(\N)c2ccncc2)cc1OC,-7%,3%,9%,4%,1,0%[46.1 µM]
O=C(COc1ccc(S(=O)(=O)NC2CCCCC2)cc1)N1CCN(c2ccc(F)cc2)CC1,4%,0%,15µM*,1%,-15,-2%
Cc1cc(NC(=O)c2sc(Nc3ccc(F)c(Cl)c3)nc2N)no1,0%,3%,?,-11%,-3,.
Cc1ccc(S(=O)(=O)CCC(=O)OCc2cc(C)ccc2C)cc1,5%,-1%,13%,2%,-2,3%
CCOc1ccc(CNCCN2CCCC2)cc1,-2%,0%,4%,0%,0,15%
COc1ccc(OC)c(-c2cc(C3CCN(c4cc(Cl)nc(N)n4)CC3)[nH]n2)c1,-6%,2%,?,-17%,-2,-1%
Cc1nc(C)c(-c2ccc(SCC(=O)Nc3cccc(Cl)c3)nn2)s1,7%,0%,?,-5%,-4,0%
Cn1cccc1-c1nc2ccc(NC(=O)c3cccs3)cc2[nH]1,-3%,3%,18µM*,-14%,0,-14%
CC(=O)c1cccc(NC(=O)c2cc3sc(Cl)cc3n2C)c1,.,4%,?,-4%,.,.
O=C(NC1CC1)c1ccc2sc([C@H]3C[C@H](O)[C@@H](CO)O3)nc2c1,.,-1%,.,.,1,.
O=C(CSc1nc2ccc([N+](=O)[O-])cc2s1)NCC1CCCO1 (stereo not given),4%,5%,?,-10%,-1,-4%
COc1ccc(NC(=O)COC(=O)c2cc(=O)c3ccccc3o2)cc1OC,1%,13µM*,21%,0%,0,6%
C(=C\c1ccccn1)/c1ccncc1,-4%,0%,11%,-3%,0,7%
Cc1cc(F)ccc1S(=O)(=O)N1CCCOC1CNC(=O)C(=O)NCc1ccccn1 (stereo not given),-9%,0%,8%,-3%,-4,-5%
Cc1cc(/C=C(\C#N)C(=O)Nc2ccc(F)cc2)c(C)n1-c1ccc(N2CCOCC2)c([N+](=O)[O-])c1,3%,0%,?,-8%,-22,-3%
